# Laboratory results as given in PubChem BioAssay (NCATS).
# Records with an inconclusive call do not appear. Entries that show only a call come without a potency. Active and inactive are the calls of the source. Unless noted, calls follow the shape of the dose curve; as a rule, active = well fitted curve in the direction sought with a large enough effect; inconclusive = small, poorly fitted or top-dose-only effect, or another doubt; inactive = no such curve, though single readings can be large; an effect the other way counts as inactive or inconclusive.
# Columns and labels:
# [1] = Validation of Assay for Modulators of Lamin A Splicing (AID 1459; active = well fitted curve in the direction sought with a large enough effect in the signal ratio; the % refers to the signal ratio;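 also: cells exposed to compound for two days before reading; ratio rise marks activators and ratio drop marks inhibitors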)
# In short: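 Splicing correction read as GFP (500-530 nm) over DsRed2 (575-640 nm) object intensity after 48 h compound exposure of reporter HeLa S3 clones (600 cells/well, 2% FBS medium); ancitabine and cycloheximide titrations, 0.5% DMSO as vehicle.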
# [2] = target: DNA repair nuclease/redox regulator APEX1 (Homo sapiens) (UniProt P27695); experiment: qHTS Validation Assay for Inhibitors of the Human Apurinic/apyrimidinic Endonuclease 1 (APE1) (AID 1705; also: potency is read from the fitted curve at half-maximal effect)
# Sequence of DNA repair nuclease/redox regulator APEX1 (Homo sapiens) (P27695 whole entry, looked up): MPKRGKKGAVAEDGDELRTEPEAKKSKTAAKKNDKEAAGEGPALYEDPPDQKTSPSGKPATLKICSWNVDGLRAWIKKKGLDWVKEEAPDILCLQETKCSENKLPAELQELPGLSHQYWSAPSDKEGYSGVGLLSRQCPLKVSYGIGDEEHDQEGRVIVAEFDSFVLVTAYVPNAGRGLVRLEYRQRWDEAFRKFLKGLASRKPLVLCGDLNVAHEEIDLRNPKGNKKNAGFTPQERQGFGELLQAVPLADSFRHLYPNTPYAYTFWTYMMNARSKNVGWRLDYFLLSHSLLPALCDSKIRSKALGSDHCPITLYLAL
# In short: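 Activity read as rising fluorescence (598 nm emission, 525 nm excitation) from incision of a TAMRA/BHQ-2 duplex carrying a THF abasic site (50 nM). Compound and enzyme sat 15 min at RT before substrate start; signal change between first and third 60-s reads.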
# [3] = target: Endonuclease 4 (Escherichia coli (strain K12)) (UniProt P0A6C1); experiment: Counterscreen for APE1 Inhibitors: qHTS Validation Assay for Inhibitors of Endonuclease IV (AID 1708)
# In short: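 Enzymatic AP-site incision assay using a double-stranded THF substrate labelled with TAMRA and BHQ-2; released fluorescence signals activity. Enzyme 2 nM, substrate 50 nM, 15 min compound preincubation.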
# [4] = qHTS for differential inhibitors of proliferation of Plasmodium falciparum line 7G8 (AID 1815);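 also: parasite growth measured after three days of incubation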; also: potency is read from the fitted curve at half-maximal effect
# [5] = qHTS for differential inhibitors of proliferation of Plasmodium falciparum line GB4 (AID 1816); conditions: Potency: Plasmodium falciparum GB4 proliferation inhibition;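 also: parasite growth measured after 72 h incubation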; also: potency is read from the fitted curve at half-maximal effect
# [6] = qHTS for differential inhibitors of proliferation of Plasmodium falciparum line 3D7 (AID 1876); also: potency is read from the fitted curve at half-maximal effect
# [7] = qHTS for differential inhibitors of proliferation of Plasmodium falciparum line D10 (AID 1877);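 also: parasites grown with compound for 72 h before DNA staining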; also: potency is read from the fitted curve at half-maximal effect
# [8] = qHTS for differential inhibitors of proliferation of Plasmodium falciparum line Dd2 (AID 1882); conditions: Potency: Plasmodium falciparum Dd2 proliferation inhibition; also: nearly all actives have a fitted effect of over 65% in size; also: potency is read from the fitted curve at half-maximal effect
# In short: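 SYBR Green I DNA fluorescence read-out, ex 485/em 535 nm. Signals were normalized to 0.29 uM artemisinin and DMSO wells, then corrected using vehicle-only plates flanking each stack. Parasite growth ran 72 h in erythrocytes before lysis.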
# [9] = qHTS for differential inhibitors of proliferation of Plasmodium falciparum line W2 (AID 1883); conditions: Potency: Plasmodium falciparum W2 proliferation inhibition;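 also: parasites grown with compound for 72 h before lysis and staining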; also: potency is read from the fitted curve at half-maximal effect
# [10] = qHTS for differential inhibitors of proliferation of Plasmodium falciparum line HB3 (AID 1886); conditions: Potency: Plasmodium falciparum HB3 proliferation inhibition;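 also: parasites grown with compound for 72 h before SYBR Green readout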; also: potency is read from the fitted curve at half-maximal effect
# [11] = target: Ferritin light chain (Equus caballus) (UniProt P02791); experiment: qHTS Validation Assay for Identification of Novel General Anesthetics (AID 2323); also: series mostly up to about 77 µM
# Sequence of Ferritin light chain (Equus caballus) (P02791 2-175 limits assumed): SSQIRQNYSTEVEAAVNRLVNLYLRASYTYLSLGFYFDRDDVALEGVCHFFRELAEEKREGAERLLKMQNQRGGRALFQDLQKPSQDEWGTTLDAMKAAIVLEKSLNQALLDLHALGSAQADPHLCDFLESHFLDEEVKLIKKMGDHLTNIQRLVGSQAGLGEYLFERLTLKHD
# In short: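 Competitive displacement of the profluorescent anesthetic 1-AMA (50% saturated, PBS) from 10 uM apoferritin, 10 min, room temperature. Activity is normalized 380/535 nm fluorescence; concentration-response fitted with a four-parameter Hill equation.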
# [12] = target: ATP-dependent DNA helicase Q1 (Homo sapiens) (UniProt P46063); experiment: qHTS Validation Assay for Inhibitors of RecQ-Like Dna Helicase 1 (RECQ1) (AID 2353)
# Sequence of ATP-dependent DNA helicase Q1 (Homo sapiens) (P46063 whole entry, looked up): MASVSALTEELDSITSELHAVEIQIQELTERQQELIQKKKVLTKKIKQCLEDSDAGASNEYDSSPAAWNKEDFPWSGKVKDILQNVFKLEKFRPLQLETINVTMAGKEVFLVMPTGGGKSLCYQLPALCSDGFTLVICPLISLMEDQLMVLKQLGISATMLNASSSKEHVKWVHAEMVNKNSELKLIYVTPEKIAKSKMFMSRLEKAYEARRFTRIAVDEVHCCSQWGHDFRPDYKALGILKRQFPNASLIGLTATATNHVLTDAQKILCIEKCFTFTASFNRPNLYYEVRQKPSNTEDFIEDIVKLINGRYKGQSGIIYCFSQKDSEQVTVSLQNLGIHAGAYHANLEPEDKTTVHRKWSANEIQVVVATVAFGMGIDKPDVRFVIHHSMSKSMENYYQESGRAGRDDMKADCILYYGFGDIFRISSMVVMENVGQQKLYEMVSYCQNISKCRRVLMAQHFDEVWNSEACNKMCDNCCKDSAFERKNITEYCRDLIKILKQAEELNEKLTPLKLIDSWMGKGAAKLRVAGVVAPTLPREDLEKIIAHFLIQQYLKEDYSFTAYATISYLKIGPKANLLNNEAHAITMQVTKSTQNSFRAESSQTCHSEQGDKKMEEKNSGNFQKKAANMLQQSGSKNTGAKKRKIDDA
# In short: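 50 nM RECQ1T1 preincubated 15 min with compound in Tris pH 8.0 buffer with MgCl2, DTT, Tween-20 and 2.5 ug/ml poly(dI-dC); started with 200 nM TAMRA/BHQ-2 forked duplex and 2 mM ATP. Unwinding read as fluorescence (525/598 nm), two reads 2 h apart.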
# [13] = target: RecQ-like DNA helicase BLM (Homo sapiens) (UniProt P54132); experiment: qHTS Validation Assay for Inhibitors of Bloom's syndrome helicase (BLM) (AID 2364); also: potency is read from the fitted curve at half-maximal effect
# Sequence of RecQ-like DNA helicase BLM (Homo sapiens) (P54132 whole entry, looked up): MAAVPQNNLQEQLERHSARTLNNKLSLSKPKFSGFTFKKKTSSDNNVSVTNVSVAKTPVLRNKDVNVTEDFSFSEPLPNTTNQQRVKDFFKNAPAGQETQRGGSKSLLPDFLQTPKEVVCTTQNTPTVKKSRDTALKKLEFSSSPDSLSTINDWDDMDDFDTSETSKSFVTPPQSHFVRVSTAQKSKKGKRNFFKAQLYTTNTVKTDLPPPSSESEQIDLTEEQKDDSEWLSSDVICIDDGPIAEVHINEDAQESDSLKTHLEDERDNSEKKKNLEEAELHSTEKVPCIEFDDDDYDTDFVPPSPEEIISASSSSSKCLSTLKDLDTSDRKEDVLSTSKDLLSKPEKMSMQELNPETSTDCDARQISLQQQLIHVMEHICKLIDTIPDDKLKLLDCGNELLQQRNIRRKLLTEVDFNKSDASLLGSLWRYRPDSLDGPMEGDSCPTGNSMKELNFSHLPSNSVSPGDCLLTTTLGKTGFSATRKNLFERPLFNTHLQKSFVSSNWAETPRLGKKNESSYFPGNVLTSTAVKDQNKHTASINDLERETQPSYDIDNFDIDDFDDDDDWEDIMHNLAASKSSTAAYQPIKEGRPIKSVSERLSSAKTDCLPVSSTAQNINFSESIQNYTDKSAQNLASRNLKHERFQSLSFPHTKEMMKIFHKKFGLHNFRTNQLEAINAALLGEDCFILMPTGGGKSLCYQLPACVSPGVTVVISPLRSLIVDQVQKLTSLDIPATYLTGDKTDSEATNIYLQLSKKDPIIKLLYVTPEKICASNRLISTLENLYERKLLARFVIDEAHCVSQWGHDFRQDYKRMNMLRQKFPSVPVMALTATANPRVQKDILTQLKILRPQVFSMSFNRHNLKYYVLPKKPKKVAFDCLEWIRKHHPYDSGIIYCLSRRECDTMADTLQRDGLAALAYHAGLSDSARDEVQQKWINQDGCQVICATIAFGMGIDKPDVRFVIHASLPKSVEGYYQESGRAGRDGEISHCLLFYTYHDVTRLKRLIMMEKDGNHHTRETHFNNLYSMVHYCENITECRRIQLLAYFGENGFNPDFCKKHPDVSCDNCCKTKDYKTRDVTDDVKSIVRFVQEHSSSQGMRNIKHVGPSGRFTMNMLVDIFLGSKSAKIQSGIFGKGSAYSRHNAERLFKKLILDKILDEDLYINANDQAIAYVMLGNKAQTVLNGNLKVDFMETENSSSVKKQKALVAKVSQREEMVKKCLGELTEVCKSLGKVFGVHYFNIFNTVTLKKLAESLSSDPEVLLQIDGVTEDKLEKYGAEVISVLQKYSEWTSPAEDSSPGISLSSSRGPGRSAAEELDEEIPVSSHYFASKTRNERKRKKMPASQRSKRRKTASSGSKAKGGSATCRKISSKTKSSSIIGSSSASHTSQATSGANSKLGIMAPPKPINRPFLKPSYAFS
# In short: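 Forked 20-bp duplex substrate (200 nM, TAMRA/BHQ-2) plus 2 mM ATP added after 15 min compound preincubation with 50 nM enzyme, pH 8.0, poly(dI-dC) 2.5 ug/ml. Strand separation followed by fluorescence (525/598 nm) over 2 h, normalized to enzyme-free and DMSO controls.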
# [14] = Counterscreen for APE1 Inhibitors: Fluorescent Dye Displacement Validation Assay (AID 1707)
# In short: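 ThO 250 nM + dsDNA 50 nM (THF abasic site, 5'-TAMRA), Tris-HCl pH7.5/50mM NaCl/2 mM MgCl2/0.01% Tween-20; compounds pin-transferred; ex 480/em 540 nm endpoint. Neutral = no compound; no-DNA ThO wells = negative control.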
# [15] = qHTS Assay for Modulators of Human Peripheral Myelin Protein 22 (PMP22) Expression/Activity (AID 1967; active = well fitted curve in the direction sought with a large enough effect in the signal ratio; the % refers to the signal ratio)
# In short: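 Readout is the corrected green/red luminescence ratio after 24 h compound exposure, normalised to untreated cells (0%). Engineered MSC80 mouse Schwann cells express green luciferase from the mouse Pmp22 promoter and red luciferase from EF-alpha as internal control.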
# [16] = target: alpha-glucosidase (Oryza sativa, rice) (UniProt Q653V4); experiment: Counterscreen for Glucocerebrosidase Inhibitors: qHTS Assay for Rice alpha-Glucosidase at pH 5.0 (AID 997)
# In short: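 Rice alpha-glucosidase (4 nM final) with 400 uM 4-methylumbelliferyl-alpha-D-glucopyranoside in citrate buffer pH 5.0, 20 min at room temperature, stopped at pH 10; fluorescence 365/440 nm, compounds 0.7 nM–77 uM, AC50 from Hill fits.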
SMILES,outcome [1],Potency [2],Potency [3],Potency [4],Potency [5],Potency [6],Potency [7],Potency [8],Potency [9],Potency [10],Potency [11],Potency [12],Potency [13],Potency [14],outcome [15],outcome [16]
Cn1cc(C(F)(F)F)nc1-c1ccc(OCC(O)CNCCOc2ccc(O)c(C(N)=O)c2)cc1 (stereo not given),inactive,inactive,inactive,12.6 µM (active),12.6 µM (active),2.82 µM (active),3.16 µM (active),inactive,10 µM (active),5.62 µM (active),inactive,inactive,inactive,,,
C#CC(N)CCC(=O)O (stereo not given),inactive,inactive,,inactive,inactive,inactive,inactive,inactive,,inactive,inactive,inactive,inactive,inactive,inactive,
NC1(C(=O)O)CCCCC1,inactive,inactive,,inactive,inactive,inactive,inactive,,inactive,inactive,inactive,inactive,,inactive,inactive,inactive
OC1(c2ccc(Cl)cc2)CCN(Cc2c[nH]c3ccccc23)CC1,inactive,inactive,,,,,,,,,inactive,inactive,inactive,inactive,,inactive
COc1cccc(OC)c1OCCNCC1CSc2ccccc2O1 (stereo not given),inactive,inactive,,7.94 µM (active),4.47 µM (active),,,,3.98 µM (active),12.6 µM (active),inactive,inactive,inactive,inactive,,
O[Si](CCCN1CCCCC1)(c1ccc(F)cc1)C1CCCCC1 (stereo not given),inactive,inactive,,0.0708 µM (active),0.0398 µM (active),0.0794 µM (active),0.0282 µM (active),0.141 µM (active),0.0631 µM (active),0.0708 µM (active),,inactive,,,,
COC(=O)[C@H](NC(=O)c1cc(-c2ccccc2)nc2ccccc12)c1ccccc1,inactive,inactive,,11.2 µM (active),,inactive,inactive,inactive,12.6 µM (active),,inactive,inactive,,inactive,,inactive
O=S(=O)(c1cccc2c(Cl)cccc12)N1CCCNCC1,inactive,inactive,,5.01 µM (active),3.16 µM (active),14.1 µM (active),,,1.58 µM (active),,inactive,inactive,inactive,inactive,,inactive
CCCc1c(-c2ccc(O)cc2)nn(-c2ccc(O)cc2)c1-c1ccc(O)cc1,inactive,inactive,,,inactive,inactive,inactive,,,inactive,inactive,inactive,,inactive,,inactive
Nc1ccc(-c2ccc3ccccc3n2)cc1,inactive,inactive,,,,,inactive,inactive,,,inactive,inactive,,inactive,,inactive
CCCCCCCCCCC/C=C\C(C)(C)/C=C\CCCC(=O)O,inactive,35.5 µM (active),,,inactive,inactive,inactive,,,inactive,,,25.1 µM (active),inactive,inactive,inactive
CCCCCC[C@@H]([C@@H](C)O)n1cnc2c(N)ncnc21,inactive,inactive,,inactive,inactive,,inactive,inactive,,inactive,inactive,inactive,,inactive,inactive,
N#C/C(=C\c1ccc(O)c(O)c1)C(=O)NCCCNC(=O)/C(C#N)=C/c1ccc(O)c(O)c1,inactive,inactive,,,,,,,,,,,,,,inactive
NC(=O)CC[C@H](N)C(=O)O,inactive,inactive,inactive,inactive,inactive,inactive,inactive,inactive,inactive,inactive,inactive,inactive,,,,
CCOC(=O)C12CC1/C(=N/O)c1ccccc1O2 (stereo not given),inactive,inactive,inactive,inactive,inactive,inactive,inactive,inactive,inactive,inactive,inactive,inactive,,,,
Cn1ccnc1,inactive,inactive,,inactive,inactive,inactive,inactive,inactive,inactive,inactive,inactive,inactive,inactive,inactive,inactive,inactive
CCCN(CCc1ccccc1)C1CCc2c(O)cccc2C1 (stereo not given),inactive,inactive,,1.12 µM (active),0.891 µM (active),3.16 µM (active),5.01 µM (active),2 µM (active),1 µM (active),2.51 µM (active),,inactive,inactive,,,
N[C@H]1CONC1=O,inactive,inactive,,inactive,inactive,inactive,inactive,inactive,inactive,inactive,inactive,inactive,,inactive,,
COC1(C2=NCCN2)COc2ccccc2O1 (stereo not given),inactive,inactive,inactive,inactive,,inactive,inactive,inactive,,inactive,inactive,inactive,,,inactive,
C=CC1(C)CC(=O)C2(O)C(C)(O1)C(OC(C)=O)C(O)C1C(C)(C)CCC(O)C12C (stereo not given),inactive,inactive,inactive,,inactive,inactive,inactive,,,,inactive,inactive,,,,
Cn1cc(C(=O)OCC2CCN(CCNS(C)(=O)=O)CC2)c2ccccc21,inactive,inactive,,10 µM (active),,,,,8.91 µM (active),,inactive,inactive,inactive,inactive,,inactive
